The campaign covered roughly 110,000 compounds. About 230 (0.21%) showed an effect of 50% or more. What follows is part of a selection rich in strong results, with near analogues and random picks from the rest.
molecular target: DPAP1 (Plasmodium falciparum, UniProt Q8IIJ9); assay: primary screen, percent inhibition; read by cleavage of a fluorogenic dipeptide substrate; higher = more effect of the substance; set-up: species or system P. falciparum D10 trophozoite lysates; single well
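Further: 30 min substrate incubation versus DMSO and 10 µM JCP410 controls.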

Chain of DPAP1 (Q8IIJ9 whole entry, looked up): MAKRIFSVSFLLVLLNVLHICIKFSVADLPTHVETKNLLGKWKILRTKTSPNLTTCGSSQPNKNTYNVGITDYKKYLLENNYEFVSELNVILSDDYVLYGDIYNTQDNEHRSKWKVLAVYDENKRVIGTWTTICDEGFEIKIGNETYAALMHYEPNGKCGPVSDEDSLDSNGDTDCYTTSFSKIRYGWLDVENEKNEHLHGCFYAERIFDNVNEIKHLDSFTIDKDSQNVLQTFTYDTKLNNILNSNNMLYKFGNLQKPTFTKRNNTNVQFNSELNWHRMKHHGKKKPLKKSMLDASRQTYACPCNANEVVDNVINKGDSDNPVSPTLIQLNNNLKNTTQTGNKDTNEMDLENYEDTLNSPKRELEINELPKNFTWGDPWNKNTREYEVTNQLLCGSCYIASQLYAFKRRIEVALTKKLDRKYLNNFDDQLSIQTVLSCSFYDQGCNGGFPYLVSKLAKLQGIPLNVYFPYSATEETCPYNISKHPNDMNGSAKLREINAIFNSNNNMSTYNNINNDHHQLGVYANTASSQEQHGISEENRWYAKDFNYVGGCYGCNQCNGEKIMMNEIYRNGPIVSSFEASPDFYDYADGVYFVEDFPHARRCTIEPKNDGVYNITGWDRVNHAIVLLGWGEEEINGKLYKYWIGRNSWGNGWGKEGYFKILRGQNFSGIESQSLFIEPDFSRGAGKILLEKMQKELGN

Row | SMILES | % Inhibition @ 10 uM [%]
1 | O=C(c1ccc(Br)cc1)N1CCN(c2ccc(F)cc2)CC1 | 0.815
2 | Cn1c2ccccc2c2cnn(CC(=O)N3CCN(c4ccccn4)CC3)c(=O)c21 | 4.53
3 | CCCSc1nc(N)c2c3c(sc2n1)CCCC3 | 10.6
4 | NC(=O)c1sc2nc(N3CCOCC3)c3c(c2c1N)CCCC3 | 50.2
5 | CCCN(C(=O)c1ccco1)c1nc(-c2cccc(Cl)c2)cs1 | 11.9
6 | CCCCSc1nc(-c2cccs2)cc(C(F)(F)F)c1C#N | 60.7
7 | CCOc1ccc(C(=O)CCNC(C(=O)O)C(C)CC)cc1 (centres unmarked) | 71
8 | CCSc1nc(N)c(C#N)c(CC)c1C#N | 23.3
9 | O=C1CC(c2nc(-c3ccccc3)cs2)C2(CCCCC2)O1 (centres unmarked) | 4.08
10 | COc1ccc2nc3sc(C(=O)NCCCN4CCCC4=O)cc3cc2c1 | 84.6
11 | Cn1c(S)nc2c(=O)oc3ccccc3c21 | 56.8
12 | C(=C\c1ccccc1)/CN1CCN(C2CCN(CCc3ccccc3)CC2)CC1 | 97.7
13 | N#CC1=C2SCN(Cc3ccco3)CN2C(=O)CC1c1cccc(OCc2ccccc2)c1 (centres unmarked) | 66.7
14 | O=C(O)CCS(=O)(=O)Cc1ccccc1F | 1.27
15 | CC1CCc2c(sc(NC(=O)C(C)Oc3cccc(Cl)c3)c2C(N)=O)C1 (centres unmarked) | 2.45
16 | COc1ccccc1Oc1ccc(S(=O)(=O)Nc2cccc(C(C)=O)c2)cc1 | 67.2
17 | CCc1ccc2ncc(S(=O)(=O)c3ccccc3)c(N3CCCC3)c2c1 | -3.69
18 | Cc1cc2c(c(S)n1)C(=O)O/C2=C\c1ccco1 | 67.6
19 | O=C1N=C(N2CCN(Cc3ccccc3)CC2)S/C1=C\c1ccccc1 | -2.82
20 | Cc1c(CC(C)C)nc(N)c(C#N)c1-c1ccc(F)cc1 | 2.92
21 | COc1ccc(-c2cc(-c3ccccc3)nc(SCC(=O)N3CCOCC3)c2C#N)cc1 | 5.24
22 | Cc1cc(Br)ccc1OCC(=O)O/N=C(\N)c1cccnc1 | -6.94
23 | O=C(c1ccco1)N1CCN(C2CCC(c3ccccc3)CC2)CC1 (centres unmarked) | -0.274

Row | SMILES | % Inhibition @ 10 uM [%]
24 | CCCCNC(=O)c1cc(-c2ccc(F)cc2)on1 | 4.5
25 | COc1ccc(-c2cc(-c3ccccc3)nc(S)c2C#N)cc1 | 43.3
26 | COc1ccccc1-c1c(C)c(CC(C)C)nc(N)c1C#N | 0.5
27 | CCC1(C)Cc2c(sc3nc(S)nc(N)c23)CO1 (centres unmarked) | 62.9
28 | Cc1cccc(C(=O)Nc2ccc(S(=O)(=O)N3CCCCC3)cc2)c1 | -1.28
29 | CCOC(=O)C1=CN(C)C=C(C(=O)OCC)C1c1ccc(C(C)C)cc1 | -1.48
30 | Cc1ccccc1OCC(O)CN1CCN(CC(O)COc2ccccc2C)CC1 (centres unmarked) | -0.053
31 | COc1ccc(NC(=O)C2=C(C)NC(=O)NC2c2ccc(C)cc2)cc1 (centres unmarked) | -2.18
32 | Cc1ccc(N2C(=O)C3C4c5ccccc5C(C(C)O)(c5ccccc54)C3C2=O)cc1 (centres unmarked) | 53.4
33 | COc1ccc2nc3sc(C(=O)N4CCC5(CC4)OCCO5)cc3cc2c1 | -4.16
34 | CCc1ccc(CNC(=O)C(CC)n2nc(C)c3sc4ccccc4c3c2=O)cc1 (centres unmarked) | 90.8
35 | CCc1c(C#N)c(N)nc(SCc2ccccc2)c1C#N | 42.7
36 | CCOc1ccc(Nc2nc(-c3cccs3)cs2)cc1 | -1.37
37 | CC(C)CSc1nc(N)c2c3c(sc2n1)CCC3 | 81.4
38 | Cn1ccc(C(=O)Nc2sc3c(c2C(N)=O)CCCCC3)n1 | 47
39 | Cc1nn(C)c(C)c1/C=C(/C(=O)C(C)C)n1cncn1 | 0.00706
40 | CCOc1ccc(C2CC(=O)N3CN(Cc4ccco4)CSC3=C2C#N)cc1 (centres unmarked) | 43.4
41 | CC(C)CCn1nnc2sc3c(c2c1=O)CCC(C)C3 (centres unmarked) | -6.78
42 | CCc1ccc(C2CC(=O)N3CN(Cc4ccccc4)CSC3=C2C#N)cc1 (centres unmarked) | 39.2
43 | COc1ccc(C(=O)N2c3ccccc3C(C)(c3ccccc3)CC2(C)C)cc1 (centres unmarked) | -2
44 | COc1ccc(Br)cc1C1CC(=O)N2CN(C)CSC2=C1C#N (centres unmarked) | 58.8
45 | COc1ccc(Br)cc1C1C(C#N)=C(N)Oc2[nH]nc(-c3ccc4c(c3)OCO4)c21 (centres unmarked) | 3.99
46 | COCCNC(=O)c1noc2c1COc1ccc(C)cc1-2 | -3.77

Row | SMILES | % Inhibition @ 10 uM [%]
47 | COCCN1C(=O)/C(=C/c2cccc(C)c2)S/C1=N\c1ccccc1 | 64.4
48 | Cc1nc(O)nc(O)c1S(=O)(=O)N1CCN(CCOc2ccc(Cl)cc2)CC1 | -1.38
49 | COc1ccc(S(=O)(=O)N2CCSC2c2ccccc2)cc1 (centres unmarked) | 3.19
50 | COc1ccccc1-c1coc2cc(OCC(=O)O)ccc2c1=O | -1.92
51 | CN(CC(=O)NCc1cccs1)S(=O)(=O)c1ccc2[nH]c(-c3ccccc3)nc2c1 | 3.88
52 | Cc1cc2c(c(S)n1)C(=O)O/C2=C\c1c[nH]nc1-c1cccs1 | 43.6
53 | O=C(CCNS(=O)(=O)c1ccc2nc(O)ccc2c1)NC1CCCc2ccccc21 (centres unmarked) | -2.26
54 | O=C(c1ccc(Oc2ccccc2)cc1)c1nc2c(n1O)CCCC2 | 1.74
55 | CC1=C(C)CC(C(=O)Nc2cccc(F)c2)C(C(=O)O)C1 (centres unmarked) | -2.22
56 | CN1CCN(C(=O)Cn2nc(-c3ccc(Cl)cc3)c3ccccc3c2=O)CC1 | 2.95
57 | CCOc1cc(Br)c(C=C2C(=O)NC(=O)NC2=O)cc1OC | -2.39
58 | Cc1cc(-c2ccco2)c(C#N)c(S)n1 | 51.7
59 | COc1ccc2c(CNCc3ccccc3C)c(C(=O)O)n(Cc3ccc(F)cc3)c2c1 | -4.16
60 | CC(=O)Nc1ccc(Nc2nc(-c3c(C)nc4cc(C)ccn34)cs2)cc1 | 25.6
61 | OC1(c2ccc(Br)cc2)CCN(Cc2cccc(Cl)c2)CC1 | -3.6
62 | Cc1cc(C)c(S(=O)(=O)N2CCN(c3ccc(F)cc3)CC2)c(C)c1 | -6.86
63 | O=C1NC(=O)c2cccc3cccc1c23 | -4.51
64 | N#Cc1c(C(F)(F)F)cc(-c2cccs2)nc1SCC(=O)Nc1ccc(C(N)=O)cc1 | -7.55
65 | N#CC1=C2SCN(C3CCCCC3)CN2C(=O)CC1c1ccccc1F (centres unmarked) | 37.8
66 | O=C(Nc1cccc(Cl)c1)N1CCC(Cc2ccccc2)CC1 | 0.727
67 | Sc1nc(-c2ccccc2)cn1-c1ccccc1 | 37.1
68 | Cc1nc(C(=O)N[C@@H](CC(C)C)C(=O)NCC#N)nn1-c1ccc(Cl)cc1Cl | 5.76

Source: article PMC6919601, “Identification of Plasmodium dipeptidyl aminopeptidase allosteric inhibitors by high throughput screening” (PLoS ONE, 2019)
